Screening results: PubChem BioAssay, several laboratories
Myeloid diff 2 = promotes myeloid progenitor differentiation. calls only at 10 µM. hit rate 1% among 360,000. ER-HoxA9 myeloid progenitors, lysozyme-GFP differentiation, flow cytometry;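 active = normalized GFP-positive differentiation at or above the plate's own cutoff, the solvent-only control mean plus 3 SD; inconclusive = no clear call, values can overlap the other calls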;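 note: cells exposed to compound for four days before flow analysis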
FAS TE block = blocks the thioesterase domain of human fatty acid synthase; inhibition, % at 15 µM; recombinant FAS-TE, OMFH fluorogenic substrate, fluorescence endpoint; P49327; hit rate 0.67% among 360,000;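 active = compounds whose normalised, plate-corrected inhibition of enzyme fluorescence in the single-dose primary screen is 50% or more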;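 note: 0% = DMSO with enzyme and 100% = substrate without enzyme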
GRIN3A LBD mod = NR3A (human) ligand-binding domain modulation | NR3A LBD differential scanning fluorimetry, Tm shift; 0% = protein alone, 100% = glycine-bound protein | Tm shift relative to glycine control, % at 25 µM | hit rate 2.5% among 340,000 | AID 1259313;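 active = melting temperature shift of at least 10% of the positive control shift, at one fixed dose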
MPTP inh = blocks calcium-induced mitochondrial swelling | hit rate 1.4% among 360,000 | inhibition, % at 10 µM | isolated mouse mitochondria, Ca2+ swelling absorbance, 30 min;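 active = inhibition of 50% or more, scaled per plate between neutral and stimulator controls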;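 note: 0% = DMSO wells given calcium and 100% = 1 mM EGTA wells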
rCAG binder = molecules binding r(CAG) RNA repeats; r(CAG) RNA repeat, TO-PRO-1 dye displacement fluorescence; inhibition, % at 3 µM; hit rate 1.3% among 370,000; AID 651821;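 active = inhibition above the plate cutoff, the mean of all test compounds on that plate plus 3 SD, cut at about 35% in these data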;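 note: 0% = DMSO alone and 100% = 100 µM mitoxantrone as full dye displacement; higher means more dye released from RNA so lower well fluorescence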
rCAG binder conf = r(CAG) RNA repeat binding, confirmation; shares compounds with rCAG binder; TO-PRO-1 dye displacement fluorescence; inhibition, % at 3 µM; hit rate 70% among 4,300; AID 652065;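 active = inhibition above a per-plate cutoff, the mean inhibition of sample wells plus 3 SD, cut at about 35% in these data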;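 note: loss of TO-PRO-1 fluorescence as compound displaces dye from 1x1 AA loop RNA; 0% = DMSO only wells and 100% = 100 µM mitoxantrone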
dCAG dye counter = disrupts DNA CAG TO-PRO-1 complex, flagging rCAG hits. inhibition, % at 3 µM. d(CAG) DNA oligo TO-PRO-1 dye displacement, fluorescence. hit rate 94% among 4,300. shares compounds with rCAG binder;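 active = inhibition above its plate's cutoff, the mean test-well inhibition plus 3 SD, cut at about 4.8% in these data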;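 note: 0% = DNA dye mix with DMSO and 100% = 100 µM mitoxantrone; hits displace the dye from DNA and so lower well fluorescence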
DNA CAG DR = disrupts DNA CAG TO-PRO-1 complex in dose response | hit rate 20% among 250 | IC50, µM | DNA CAG/GTC duplex TO-PRO-1 dye displacement fluorescence | shares compounds with rCAG binder; in the data active = IC50 below about 10 µM
* hit, by the source's call; i = inactive; ? = inconclusive; / = not tested or not shown; + = active, no number. In the library only some 5.7% were active in any assay of this set; here they are far more common.

SMILES	Myeloid diff 2	FAS TE block	GRIN3A LBD mod	MPTP inh	rCAG binder	rCAG binder conf	dCAG dye counter	others
COC(=O)c1ccc(-c2n[nH]c(=O)c3ccccc23)cc1	i	-2.4	-0.5	1.7	-1.5	/	/
CC(=O)Nc1cccc(S(=O)(=O)N2CCCCCC2)c1	i	-7.1	-1.3	-3.1	-1.4	/	/
CCOc1cc(/C=N/Nc2cccc(C(=O)O)c2)ccc1OC(=O)c1ccccc1	/	8.8	-1.8	-0.4	36.0*	82.4*	50.7*
COCc1cc(C)n(CC(=O)Nc2cc(C)cc(C)c2)c(=O)c1C#N	i	-1.8	-1.8	1.1	3.1	/	/
O=C(O)C(c1ccccc1)N1C(=O)/C(=C\c2ccc(O)c(O)c2)SC1=S (configuration not stated)	i	6.2	-5.1	12.1	41.7*	53.1*	21.6*
O=C(O)/C(=C\c1ccccc1OC(F)F)c1ccc(-c2ccccc2)cc1	i	5.3	-2.0	-3.3	48.4*	41.8*	13.4*
CC1(C(=O)NS(=O)(=O)c2ccccc2Cl)CCN1C(=O)c1ccccc1CCc1ccccc1 (configuration not stated)	i	-4.6	/	0.0	57.1*	63.0*	18.9*
CCCC(=O)Nc1sc(-c2ccccc2)c(-c2ccccc2)c1C(=O)O	i	1.1	-2.3	2.3	41.5*	26.3	4.2
CCCC(C(=O)O)N1C(=O)/C(=C2\C(=O)N(C)c3ccccc32)SC1=S (configuration not stated)	i	-5.4	26.8*	-10.6	55.8*	62.6*	26.0*
CCc1ccc([C@@H]2CC=C(C(=O)O)[C@H](c3ccc(Cl)cc3)N2S(=O)(=O)c2ccc(C)cc2)cc1	i	16.8	-9.9	3.4	83.2*	84.8*	54.3*
Cc1ccc(C(=O)Nc2nc(=O)n(C(=O)c3ccccc3Cl)s2)cc1	i	-4.8	-3.5	-1.4	47.8*	63.4*	17.2*
O=C(O)CSc1cc(NS(=O)(=O)c2ccc(Br)cc2)c2ccccc2c1O	i	12.2	-26.6	4.6	39.5*	57.0*	22.6*
COc1cc(/C=C2\C(=N)N3N=C(S(C)(=O)=O)SC3=NC2=O)ccc1OC(=O)c1ccco1	i	1.5	1.0	-0.3	43.4*	80.1*	48.4*
O=[N+]([O-])c1ccccc1C(=Nc1ccccc1)c1c(O)cc(O)cc1O	i	-3.4	/	-0.9	45.4*	11.9	7.7*
COc1cccc(CNC(=O)[C@H]2CCCN2C(=O)[C@H]2CCCN2C(=O)c2ccccc2)c1	/	/	/	/	1.2	/	/
COC(=O)c1sc(SC)c(S(=O)(=O)C(C)C)c1N/N=C(\C#N)C(=O)c1ccccc1	i	-4.7	-12.3	12.7	52.1*	70.9*	22.5*	DNA CAG DR=4.33*
CCOC(=O)c1cc(C#N)c(SCC(N)=O)[nH]c1=O	i	-8.1	-0.7	-0.2	-5.7	/	/
O=S(=O)(CS(=O)(=O)c1ccccc1)c1ccccc1	i	-7.8	1.9	-2.0	2.5	/	/
CCOC(=O)C1CCN(c2nc(-c3ccc(C)cc3)nc3ccccc23)CC1	i	24.8	2.6	11.5	1.1	/	/
COc1ccc(CNS(=O)(=O)CC2NCCc3ccccc32)cc1 (configuration not stated)	/	/	/	/	-0.8	/	/
CCc1ccc(C(=O)/C=C/Nc2ccc(S(=O)(=O)Nc3onc(C)c3C)cc2)cc1	i	-19.4	-3.4	9.8	56.9*	79.1*	36.7*
CCCN1CCCCC(NC(C)=O)C1=O (configuration not stated)	/	/	/	/	-1.1	/	/
CCOC(=O)C1CCCN(c2cc(NCCCO)c([N+](=O)[O-])c3nonc23)C1 (configuration not stated)	/	/	/	/	3.6	/	/
CCc1cc2ccc(C)cc2nc1SCC(=O)Nc1cc(OC)c(OC)cc1C(=O)O	i	-1.9	-15.0	-1.0	44.9*	75.6*	28.3*	DNA CAG DR=i
Nc1ccc(C(=O)N/N=C\c2cc(N=Nc3cccc4ccccc34)ccc2O)cc1	i	13.9	8.0	6.8	39.1*	28.6	15.2*
SMILES	Myeloid diff 2	FAS TE block	GRIN3A LBD mod	MPTP inh	rCAG binder	rCAG binder conf	dCAG dye counter	others
O=C1c2cc(O)cc(O)c2C(=O)c2c1cc(O)c([C@@H](CO)CCO)c2O	i	2.6	0.8	4.9	53.2*	44.0*	18.8*
Cc1cc(NC(=O)CSc2sc3c(O)cc(=O)[nH]c3c2C#N)ccc1Br	i	11.3	2.4	0.3	51.2*	59.3*	31.5*
COc1ccc(-c2nnc(SCC(=O)Nc3ccc(C(=O)O)cc3)n2-c2ccc(Cl)cc2)cc1	i	1.2	-3.6	1.0	46.5*	49.6*	15.2*
Cc1cc(Cl)ccc1OC(C)C(=O)Nc1ccc(S(=O)(=O)Nc2cnc3ccccc3n2)cc1 (configuration not stated)	i	-4.3	13.6*	0.9	80.0*	89.5*	57.3*
COc1ccc(NS(=O)(=O)c2cc(C(=O)N3CCC3)ccc2C)cc1	i	-3.6	-2.5	-1.1	3.5	/	/
O=c1c(O)c(-c2cc(O)c(O)c(O)c2)oc2cc(O)cc(O)c12	i	7.1	27.2*	5.8	47.1*	55.9*	18.7*	DNA CAG DR=>29.9
Cc1nnc(SCC(=O)Nc2cccc(S(=O)(=O)NC3=NCCCCC3)c2)n1Cc1ccccc1	i	-7.8	-0.8	1.0	-6.3	/	/
COC(=O)COc1ccc(C2Nc3c(Cl)ccc(C(=O)O)c3C3C=CCC32)cc1 (configuration not stated)	i	-6.5	-2.2	-1.8	76.3*	49.1*	17.2*
O=C1NC(=O)/C(=C/c2ccc(-c3cc(C(=O)O)ccc3Cl)o2)S1	i	-1.8	-4.6	0.0	53.1*	52.1*	14.7*
O=C(Nc1ccc(S(=O)(=O)Nc2cnc3ccccc3n2)cc1)c1ccc(Cl)cc1Cl	i	-0.4	5.5	17.2	66.2*	47.7*	15.4*
COc1ccc(C)cc1-n1c(SCC(=O)NC2CC2)nc2ccccc2c1=O	i	-7.9	-0.2	-1.9	2.9	/	/
Cc1ncc([N+](=O)[O-])n1CC(=O)N/N=C/c1ccccc1F	i	-6.3	-0.9	-1.3	1.5	/	/
O=[N+]([O-])c1ccc(Oc2cccc(C(F)(F)F)c2)nc1	i	-5.9	-1.1	1.6	1.4	/	/
COCCN1CCCc2nc(-c3ccc(Br)cc3)ccc21	/	/	/	/	5.4	/	/
